Measured values: the supplement of paper PMC13380429

Test system: Vero E6 infected with SARS-CoV-2
Assay: inhibition of SARS-CoV-2 cytopathic effect; higher = more antiviral protection, active = above 15
Settings: 48 h

Measured: inhibition of SARS-CoV-2 cytopathic effect

CCOC(=O)N1c2ccc(C(F)(F)F)cc2[C@@H](N(Cc2cc(C(F)(F)F)cc(C(F)(F)F)c2)C(=O)OC)C[C@H]1CC
inactive: 1 nM 0.17% | 8.33 nM 0.5% | 100 nM 0.49% | 833.33 nM 1.09% | 10000 nM 1.77%

O=C(c1c2ccccc2cc2ccccc12)N1CCC(N2CCC[C@@H](C(=O)N3CCOCC3)C2)CC1
inactive: 1 nM -1.36% | 8.33 nM -0.08% | 100 nM -0.31% | 833.33 nM -1.35% | 10000 nM -6.08%

CCCN1CCO[C@@H]2c3cc(O)ccc3OC[C@H]21
inactive: 1 nM -1.91% | 8.33 nM -3.42% | 100 nM 2.39% | 833.33 nM -0.35% | 10000 nM -2.98%

CC(=O)NCCCOc1ccc(C(=O)N2CCC(N3C(=O)CCc4ccccc43)CC2)cc1
inactive: 1 nM 2.92% | 8.33 nM -2.2% | 100 nM 0.95% | 833.33 nM 1.64% | 10000 nM 3.15%

CC(C(=O)O)c1ccc(C(=O)c2cccs2)cc1 (stereo not given) [suprofen]
inactive: 1 nM 2.14% | 8.33 nM 0.24% | 100 nM -0.86% | 833.33 nM -2.28% | 10000 nM -2.92%

COC1=C(OC)C(=O)C(CCCCCCCCCCO)=C(C)C1=O [idebenone]
inactive: 1 nM -0.23% | 8.33 nM -3.04% | 100 nM -0.1% | 833.33 nM 0.64% | 10000 nM 0.26%

O=C(Nc1ccc(-c2ccnc(Nc3ccc(N4CCOCC4)cc3)n2)cc1)C1CCCN1 (stereo not given)
inactive: 1 nM -1.37% | 8.33 nM -1.43% | 100 nM -0.97% | 833.33 nM -1.01% | 10000 nM 8.93%

O=C(c1ccc(F)cc1)C1CCN(CCn2c(=O)[nH]c3ccccc3c2=O)CC1 [ketanserin]
inactive: 1 nM 1.58% | 8.33 nM -0.51% | 100 nM -0.25% | 833.33 nM 2% | 10000 nM -1.33%

COc1cccc([C@H](O)C2CCN(CCc3ccc(F)cc3)CC2)c1OC [volinanserin]
inactive: 1 nM -1.28% | 8.33 nM -0.6% | 100 nM -3.32% | 833.33 nM -1.38% | 10000 nM -2.28%

C[C@H](N)[C@H](O)c1cccc(O)c1 [metaraminol]
inactive: 1 nM 5.57% | 8.33 nM 5.04% | 100 nM 2.34% | 833.33 nM 1.83% | 10000 nM 1.14%

NS(=O)(=O)c1cc2c(cc1Cl)NC(C(Cl)Cl)NS2(=O)=O (stereo not given) [trichlormethiazide]
inactive: 1 nM -3.15% | 8.33 nM -5.19% | 100 nM -10.5% | 833.33 nM -3.29% | 10000 nM -8.52%

COc1c(C)c(C(=O)c2ccc(N)c(C(=O)O)c2)n2ccccc12
inactive: 1 nM -2.54% | 8.33 nM 1.8% | 100 nM 0.21% | 833.33 nM -1.06% | 10000 nM -1.34%

CCOc1cncc(/C=C/CCNC)c1
inactive: 1 nM 0.97% | 8.33 nM -1.63% | 100 nM -0.92% | 833.33 nM 0.41% | 10000 nM 3.59%

COc1ccc(F)c(F)c1C(=O)c1cnc(NC2CCN(S(C)(=O)=O)CC2)nc1N
inactive: 1 nM -1.93% | 8.33 nM -3.14% | 100 nM -5.01% | 833.33 nM 6.41% | 10000 nM -11.5%

CCN1C(=O)CNc2ncc(-c3ccc(-c4nc[nH]n4)nc3C)nc21
inactive: 1 nM 2.11% | 8.33 nM 2.76% | 100 nM 2.06% | 833.33 nM 2.77% | 10000 nM -4.67%

Cc1sc(N)c(C(=O)c2cccc(C(F)(F)F)c2)c1C
inactive: 1 nM 1.09% | 8.33 nM -1.79% | 100 nM -3.31% | 833.33 nM -3.27% | 10000 nM -2.62%

NC1=N[C@@](c2cccc(-c3cncnc3)c2)(c2ccnc(C(F)F)c2)c2cccc(F)c21
inactive: 1 nM 0.77% | 8.33 nM -1.06% | 100 nM -1.46% | 833.33 nM -0.56% | 10000 nM -2.76%

O=C1NCCN1c1ncc([N+](=O)[O-])s1 [niridazole]
inactive: 1 nM 0.2% | 8.33 nM -2.07% | 100 nM -4.84% | 833.33 nM -1.39% | 10000 nM -4.56%

CCCC[C@H]1OC(=O)c2ccccc21 [butylphthalide]
inactive: 1 nM -2.11% | 8.33 nM -2.6% | 100 nM -0.12% | 833.33 nM 1.5% | 10000 nM 0.31%
